Source: PubChem BioAssay (National Center for Advancing Translational Sciences (NCATS))
Most compounds without a hit are left out; they make up all but 11% or so of the library.
NIH3T3 tox: cytotoxic compounds in NIH 3T3 cells; 4.3% of 94,000 active; NIH 3T3 viability, CellTiter-Glo ATP luminescence, 48-72 h; Potency, µM (top dose mostly 96.7 µM), for the others: at the top dose activity change, negative = cytotoxicity, most hits filed as inhibitors; also: nearly all actives have a fitted effect of over 55% in size
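ATP-dependent luminescence (CellTiter-Glo) served as the viability signal for NIH 3T3 cells treated with compound for 48 or 72 hr at 37 °C.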
Luciferase inh: inhibitors of firefly (Photinus pyralis) luciferase; P08659; purified P. pyralis luciferase, luminescence, biochemical; Potency, µM (highest dose often 115 µM), most hits filed as inhibitors; 2.5% of 76,000 active; also: nearly all actives have a fitted effect of over 65% in size
Target sequence (P08659 whole entry, looked up): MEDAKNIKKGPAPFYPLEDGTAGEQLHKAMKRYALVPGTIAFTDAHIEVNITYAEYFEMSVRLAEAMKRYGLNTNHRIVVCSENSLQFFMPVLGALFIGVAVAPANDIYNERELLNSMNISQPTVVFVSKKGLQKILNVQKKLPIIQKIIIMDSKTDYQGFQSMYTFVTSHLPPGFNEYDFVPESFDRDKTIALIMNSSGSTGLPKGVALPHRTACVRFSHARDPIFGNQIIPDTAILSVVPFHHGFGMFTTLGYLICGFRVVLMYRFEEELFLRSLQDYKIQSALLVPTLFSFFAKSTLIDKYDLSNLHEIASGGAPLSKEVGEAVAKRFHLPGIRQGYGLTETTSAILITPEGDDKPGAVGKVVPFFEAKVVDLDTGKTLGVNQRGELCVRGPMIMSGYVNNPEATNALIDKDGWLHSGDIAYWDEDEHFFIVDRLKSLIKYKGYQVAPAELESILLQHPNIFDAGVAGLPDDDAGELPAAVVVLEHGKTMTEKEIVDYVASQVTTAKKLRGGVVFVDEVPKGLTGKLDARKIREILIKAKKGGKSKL
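Luminescence read by CCD imaging after purified firefly luciferase (10nM final) was added to substrate buffer holding 10uM D-luciferin and 10uM ATP, pH 7.5, pre-dosed with compound.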
NPR1 antag: antagonists of human natriuretic peptide receptor Npr1; P16066; HEK293 hNpr1 GloSensor cGMP, ANP-stimulated luminescence; Potency, µM (titrated, usually from 46.3 µM), inactives show top-dose activity change, negative = inhibition, hits mostly inhibitors; 1.6% of 76,000 active; calls by dose curve; also: nearly all actives have a fitted effect of over 60% in size
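HEK293 cells stably expressing human Npr1 and cGMP GloSensor pGS-40F, loaded 2 h with 2% GloSensor reagent, given compound 30 min at room temperature. Luminescence read before and 20 min after 0.1 nM hNppA.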
HEK cytotox: cytotoxic compounds in HEK 293 cells; HEK 293 viability, ATP luminescence (CellTiter-Glo), 48-72 h; Potency, µM (doses to about 115 µM), for the others: at the highest dose activity change, negative = cytotoxicity, usual class: inhibitors; 6.6% of 94,000 active; also: nearly all actives have a fitted effect of over 60% in size
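Pintool-delivered compounds were incubated with HEK 293 cells (250 cells/well) at 37 degree Celsius for 48 or 72 hr. ATP-dependent luminescence (CellTiter-Glo) then reported remaining viable cells.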
An asterisk follows results filed as active; i = inactive; ? = inconclusive; · = no result given; ! = repeats disagree; [ ] = dose if it differs, or a comment. Unless noted, calls follow the shape of the dose curve; as a rule, active = well fitted curve in the direction sought with a large enough effect; inconclusive = small, poorly fitted or top-dose-only effect, or another doubt; inactive = no such curve, though single readings can be large; an effect the other way counts as inactive or inconclusive. % is scaled to controls: 0 for no effect and ±100 for the full control effect; potency is read from the fitted curve at half-maximal effect.

SMILES	NIH3T3 tox	Luciferase inh	NPR1 antag	HEK cytotox
O=C1CC2(CCN(C(=O)c3ccc(C(F)(F)F)cc3)CC2)Oc2cc(Cl)ccc21	25µM*	i	-20%	35µM*
CC(C)c1cccc(NC(=O)c2ccc(CN3C(=O)NC4(CCOCC4)C3=O)cc2)c1	-15%	40µM*	11µM*	?
CN(C)CC(=O)N1Cc2ccccc2CC2(CCN(CC3CCNCC3)C2)C1 (stereo not given)	i	·	·	i
CCc1nc2c(c(-c3ccc(O)cc3)n1)CN(Cc1ccc(OC)cc1)CC2	-22%	i	0%	?
CCc1nc2c(c(-c3ccc(OC)cc3)n1)CCN(Cc1cc(C)on1)CC2	20µM*	·	·	4%
O=[S+]([O-])(Nc1nncs1)c1ccc2c(c1)OCCN(Cc1cncc(F)c1)C2	28µM*	i	-3%[70.6 µM]	-22%[172 µM]
COc1ccc(-c2nnc3ccc(N4CCCC4)nn23)nc1	32µM*	i	3%[70.6 µM]	-18%[172 µM]
O=C(NCCc1cccs1)C1CCN(C(=O)c2ncn3c2COC(c2ccc(F)cc2)C3)CC1 (stereo not given)	i	i	-2%	-2%
O=C1[C@@H]2C[C@@H](O)CN2C2(CN(Cc3ccccn3)C2)C(=O)N1Cc1cccc(Cl)c1	-14%[174 µM]	i	2%[70.6 µM]	-8%[172 µM]
CCN(CC)Cc1cc(-c2nc(C3CCOC3)no2)c(-c2ccccc2)o1 (stereo not given)	?	i	-3%	-29%
COc1ncccc1CNC[C@H]1Cn2c(-c3ccc(Cl)cc3)cnc2CO1	89µM*	i	-24%[70.6 µM]	?
CN1CCC(Cc2ccc(C(=O)N3CCCC3)cc2)CC1	0%	i	-3%	-8%
CN1CCC(N2CC[C@H](c3nc4ccc(C(F)(F)F)cc4[nH]3)C2)CC1	89µM*	i	-4%[70.6 µM]	?
CCc1nc2c(c(-c3ccc(Cl)cc3)n1)CN(Cc1ccccc1)CC2	10µM*	i	-8%	18µM*
O=C(Cc1ccc(F)cc1)N1CCCC(C(=O)N2CCC(N3CCOC3=O)CC2)C1 (stereo not given)	-2%	·	·	1%
COC[C@@H]1CN(Cc2cccc(OC)c2OC)C[C@H]1c1ccncc1	?	i	-17%	40µM*
O=C(N[C@H]1CO[C@H]2[C@@H]1OC[C@@H]2Nc1nccc(-c2cccs2)n1)c1ccccc1	?	i	?	79µM*
COc1ccc(-c2cc(N3CCCC(NC(=O)c4cccc(C)c4)C3)n[nH]2)cc1 (stereo not given)	?	10µM*	-16%	45µM*
COCc1nc(N2CCC(c3cc(=O)[nH]c(C)n3)CC2)c2cnn(C)c2n1	-18%	i	0%	-5%
O=C(Nc1ccccc1)c1nc2c(o1)CCN(Cc1cccs1)CC2	?	?	7.9µM*	?
COc1ccc(F)cc1-c1cccc(C(=O)NCCNC(=O)c2cccnc2)c1	35µM*	·	·	?
Cc1cnc(-c2ccccc2)n1CCNC(=O)C1CCCCC1	-21%	·	·	-23%
Cc1cc(C)c(CNC(=O)c2cc(-c3ccccc3C)cc3c2OCCN3C)c(=O)[nH]1	45µM*	i	-30%[70.6 µM]	89µM*
Cc1cccc(NC(=O)c2cc(-c3ccc[nH]3)n[nH]2)c1	-19%	2µM*	-18%	-2%
Cn1nc(C2CC2)cc1NC(=O)c1ccc(Cl)nc1	-26%[138 µM]	·	·	-6%[172 µM]
SMILES	NIH3T3 tox	Luciferase inh	NPR1 antag	HEK cytotox
COc1ccc(-c2ccccc2C(=O)N2CCC(NC(=O)c3ccc(Cl)cc3)CC2)nn1	-27%	·	·	?
O=C(NCc1cccc(Cl)c1)c1noc(-c2ccc3c(c2)OCO3)n1	?	?	1%	40µM*
CN(C)C[C@@H]1CN(Cc2cccnc2)C[C@H]1NC(=O)c1cc2ccccc2[nH]1	?	i	-7%	?
Cn1nc(C2CC2)cc1NC(=O)c1ccccc1Cl	-20%[138 µM]	·	·	-10%[172 µM]
CC(C)c1nc2c(c(-c3ccc(O)cc3)n1)CCN(Cc1cccc3ccccc13)CC2	?	i	?	25µM*
CCCCN1CCN(c2nc(-c3ccccc3)nc3c2CCNC3)CC1=O	?	i	-1%	79µM*
O=C(c1ccccc1Cl)N1CCC(C(=O)N2CCC(N3Cc4ccccc4C3=O)CC2)CC1	-15%	·	·	?
C=CCn1cc2c3c(cccc31)[C@H](CC(C)C)N[C@H](C(=O)NCc1ccccn1)C2	?	i	-13%[70.6 µM]	50µM*
O=C(NCc1cccc(C(F)(F)F)c1)c1nc2sccn2c1-c1ccc(C(F)(F)F)cc1	?	·	·	40µM*
COc1ccc(CC(=O)NC2CCCN(c3cc(-c4ccc(F)cc4)[nH]n3)C2)cc1 (stereo not given)	0%	i	-3%	-10%
O=C([C@H]1CCCN1C(=O)Nc1ccccc1)N1CCCC(c2nc3ccncc3[nH]2)C1 (stereo not given in full)	-17%	·	·	-4%
CCC(NC(=O)c1ccc2nc(-c3ccc(F)cc3)cn2c1)c1cccnc1 (stereo not given)	?	16µM*	2%	?
Cc1ccccc1C(=O)N1CCN(c2cc(-c3ccc(F)cc3)[nH]n2)CC1	?	i	-21%	?
O=C(NC1CCCCCC1)c1ccc2nccn2c1	-29%[138 µM]	40µM*	-16%[70.6 µM]	?
OC[C@@H]1O[C@H](CN(Cc2cccc(Cl)c2)Cc2cccc(Cl)c2)[C@H](N2CCN(c3ccccn3)CC2)[C@@H]1O	?	i	4%	?
Cc1nn(-c2ccccc2)c2c1C(C1CC1)N(C1CCN(Cc3ccc(Cl)nc3)CC1)C2=O (stereo not given)	-11%	·	·	-1%
CC(C)Oc1cccc(-c2nc(C(=O)Nc3ccc(F)cc3)cs2)c1	?	?	-19%	?
CCN(CCOC)C(=O)c1coc(COc2ccc3sc(C)nc3c2)n1	-26%	i	-1%	?
COc1ccccc1-c1ccnc(N[C@H]2CO[C@H]3[C@@H]2OC[C@@H]3NS(=O)(=O)c2ccc3ccccc3c2)n1	?	i	?	32µM*
COc1ccccc1C(=O)N1CCCn2nc(C)c(-c3ccccc3N3CCCC3)c21	?	i	-11%[70.6 µM]	56µM*
CCCNC(=O)c1c(C)oc2ccn(Cc3ccc(F)cc3)c(=O)c12	?	i	-15%	35µM*
Cc1ccc(CNC(=O)c2cc3c(N(C)Cc4ccccc4)nc(C)cn3n2)cc1	?	i	7%	?
C[S+](=O)([O-])Nc1cccc(-c2cc3c(ccn3Cc3cccnc3)c(C3=CCOCC3)n2)c1	?	i	-10%	?
O=C(Nc1cccc(C(F)(F)F)c1)c1nnn2c1CN(Cc1ccccc1F)C(=O)CC2	?	i	-8%	?
CCc1ccc(CNC(=O)C2CCN(C(=O)c3ncn4c3COC(c3ccccc3)C4)CC2)cc1 (stereo not given)	-12%	35µM*	4%	1%
COc1ccc(CC2CCN(C(=O)c3c(C)noc3-c3ccc4c(c3)OCO4)CC2)cc1	25µM*	i	?	35µM*
COc1ccccc1-c1ccc(CN2CCC(NC(=O)C3CCCCC3)C2)cc1 (stereo not given)	32µM*!	·	·	?
